Inconclusive results are not listed. Unmarked numbers belong to inactive results. The source made the active and inactive calls. Calls follow the shape of the dose curve; as a rule, active = well fitted inhibition curve with a large enough effect; inconclusive = small, poorly fitted or top-dose-only effect; inactive = flat fitted curve, though single readings scatter.
What follows are molecules tested on HEK293 (assay: Cytotoxic Profiling of Annotated Libraries Using Quantitative High-Throughput Screening (AID 1296008; also: nearly all actives have a fitted effect of over 60% in size)). Settings: Five cell lines viability, CellTiter-Glo ATP luminescence, 48-72 h; max response: active compounds read low.
How it was run: (§1)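 Cytotoxicity was measured as CellTiter-Glo ATP luminescence, read after 10 min at room temperature. Compound treatment of the cells lasted 48 or 72 hr at 37 degrees Celsius in a qHTS format.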
% is scaled to controls: 0 for no effect and ±100 for the full control effect; potency is read from the fitted curve at half-maximal effect.

Structure (SMILES) | max response
CC1CCC2(C(=O)O)CCC3(C)C(=CCC4C5(C)CCC(O)C(C)(CO)C5CCC43C)C2C1(C)O (stereo not drawn) | -24.2%
Cc1cc(Nc2nc(NC(C)c3ncc(F)cn3)ncc2Cl)n[nH]1 (stereo not drawn) | -3.92%
O=C(Nc1c(-c2cccs2)nc2ccccn12)c1ccc(Cl)cc1 | -117%
O=C(CCc1ccccc1)N1CCC(O)(Cn2cnc3cc(Cl)ccc3c2=O)CC1 | -25.5%
CC(=O)O[C@@H]1C[C@@H](OC(C)=O)C(C)(C)/C=C/[C@H](C)[C@H](OC(C)=O)[C@@]2(O)C[C@H](C)[C@H](OC(=O)c3ccccc3)[C@@H]2/C=C/1C | -1.35%

These molecules were tested on HaCat in the same assay as above. Settings: Five cell lines viability, CellTiter-Glo ATP luminescence, 48-72 h; max response: active compounds read low.
How it was run: as §1

Structure (SMILES) | max response | outcome | Potency
C=C(F)c1sc(CNCCCNc2cc(=O)c3ccccc3[nH]2)c(C)c1Br | -0.153% | – | –
CC(=O)O[C@@H]1[C@H](O)[C@@H](O[C@@H]2O[C@@H](C)[C@H](O[C@@H]3OC[C@@H](O)[C@H](O[C@@H]4OC[C@@H](O)[C@H](O)[C@H]4O)[C@H]3O)[C@@H](O[C@@H]3O[C@H](CO)[C@@H](O)[C@H](O)[C@H]3O)[C@H]2O)[C@H](OC(=O)[C@]23CCC(C)(C)C[C@H]2C2=CCC4[C@@]5(C)CC[C@H](O[C@@H]6O[C@H](C(=O)O)[C@@H](O)[C@H](O[C@@H]7OC[C@@H](O)[C@H](O)[C@H]7O)[C@H]6O[C@@H]6O[C@H](CO)[C@H](O)[C@H](O)[C@H]6O)[C@@](C)(C=O)C5CC[C@@]4(C)[C@]2(C)CC3)O[C@@H]1C (stereo partly drawn) | 0.448% | – | –
C[C@@H]1O[C@@H](O[C@@H]2CO[C@@H](O[C@H]3CC[C@@]4(C)C(CC[C@]5(C)C4CC=C4[C@@H]6CC(C)(C)CC[C@]6(C(=O)O[C@@H]6O[C@H](CO)[C@@H](O)[C@H](O)[C@H]6O)CC[C@]45C)[C@]3(C)CO)[C@H](O)[C@H]2O[C@@H]2O[C@H](CO)[C@@H](O)[C@H](O)[C@H]2O)[C@H](O)[C@H](O)[C@H]1O (stereo partly drawn) | -0.513% | – | –
C=C(C)C1CCC(C)C12CC(O)C1(C)OC1C2OC(=O)C(N)CCC(=O)O (stereo not drawn) | – | inactive | –
COc1c2c(cc3c1-c1c(cc4c(c1OC)OCO4)CC(C)C(C)C3)OCO2 (stereo not drawn) | -1.94% | – | –
CC1=CC(=O)[C@]2(O[C@@H]3O[C@@H](C)[C@H](O)[C@@H](O)[C@H]3OC(=O)/C=C/c3ccccc3)C=CO[C@@H](O[C@@H]3O[C@H](CO)[C@@H](O)[C@H](O)[C@H]3O)[C@H]12 | – | inactive | –
Cc1ccc(S(=O)(=O)c2ccc([N+](=O)[O-])o2)cc1 | – | – | 6.51 µM (active)
CCOCc1nc2c(N)nc3ccccc3c2n1CC(C)(C)O | 3.85% | – | –
C[C@@H]1O[C@@H](O[C@H]2[C@@H]3C=CO[C@@H](O[C@@H]4O[C@H](CO)[C@@H](O)[C@H](O)[C@H]4O)[C@@H]3[C@@]3(CO)O[C@@H]23)[C@H](OC(=O)/C=C/c2ccc(O)c(O)c2)[C@H](O)[C@H]1O | 1.24% | – | –
C=C1CCCC2(C)CC3(OC)OC(=O)C(C)=C3CC12 (stereo not drawn) | 2.5% | – | –
CC1CC[C@]2(C(=O)O)CC[C@]3(C(=O)O)C(=CCC4[C@@]5(C)CC[C@H](O[C@@H]6O[C@H](CO)[C@@H](O)[C@H](O)[C@H]6O)C(C)(C)C5CC[C@]43C)C2C1C (stereo partly drawn) | 4.65% | – | –
CC(C)=CC/C=C(\C)[C@H]1CC[C@]2(C)[C@@H]1[C@H](O)C[C@@H]1[C@@]3(C)CC[C@H](O)C(C)(C)[C@@H]3[C@@H](O[C@@H]3O[C@H](CO)[C@@H](O)[C@H](O)[C@H]3O)C[C@]12C | 4.08% | – | –
CC(C)CCC1(O)C(=O)C(C)(C)C(O[C@@H]2O[C@H](CO)[C@@H](O)[C@H](O)[C@H]2O)C(C)(C)C1O (stereo partly drawn) | -4.8% | – | –
OC[C@@]1(O)CO[C@@H](OC[C@H]2O[C@@H](Oc3c[nH]c4ccccc34)[C@H](O)[C@@H](O)[C@@H]2O)[C@@H]1O | -26.1% | – | –
c1ccc(N2CCN(CCc3nn[nH]n3)CC2)cc1 | -17.8% | – | –
NC(=O)c1csc(C2OC(CO)C(O)C2O)n1 (stereo not drawn) | 2.41% | – | –
O=C(Nc1ccc(S(=O)(=O)Nc2ccccc2Cl)c(Cl)c1)c1ccccn1 | -15.8% | – | –
CC(=O)OCC1(O)CCC2C(COC3OC(CO)C(O)C(O)C3OC(=O)/C=C/c3ccc(O)cc3)=COC(OC(=O)CC(C)C)C21 (stereo not drawn) | -35.1% | – | –
